According to PubChem BioAssay AID1159580 (chemical genetic matrix, 2015):
Screen size: about 5,500 compounds; about 2,000 (36%) were called active. Not shown: some 18% with an inconclusive outcome. Rule as the data show it: active = normalized growth mostly below about 0.91 (no sharp cut-off); inconclusive = no clear call, values can overlap the other calls; inactive = mostly above about 0.92. The list shows a part of the results.

Assay: chemical genetic growth profiling, strain panel (AID 1159580);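 also: tested at 20 µM; growth read once vehicle control cultures reached saturation at 30 °C; 1 = growth at the plate median or of vehicle wells; lower values mean less growth of the strain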
Conditions: growth OD

Measured: normalized growth

S=c1[nH]c2ccccc2s1
active: S. cerevisiae deletion strains, locus YLR262C, strain YPT6 (second series), hits give low values 0.82 | S. cerevisiae deletion strains, locus YNL183C, strain NPR1, hits give low values 0.751 | S. cerevisiae deletion strains, locus YOL006C, strain TOP1, hits give low values 0.417 | S. cerevisiae deletion strains, locus YOR106W, strain vam3, hits give low values 0.865 | S. cerevisiae deletion strains, locus YOR231W, strain MKK1, hits give low values 0.798 | S. cerevisiae deletion strains, locus YPL051W, strain arl3, hits give low values 0.904
inactive: S. cerevisiae deletion strains, locus YKL009W, strain mrt4, hits give low values 0.996 | S. cerevisiae deletion strains, locus YKL068W, hits give low values 1.02 | S. cerevisiae deletion strains, locus YKL085W, strain MDH1 (second series), hits give low values 1.01 | S. cerevisiae deletion strains, locus YKL085W, strain MDH1, hits give low values 1.01 | S. cerevisiae deletion strains, locus YKL160W, strain elf1, hits give low values 1.01 | S. cerevisiae deletion strains, locus YKL190W, strain CNB1, hits give low values 0.99 | S. cerevisiae deletion strains, locus YKR001C, strain vps1, hits give low values 0.954 | S. cerevisiae deletion strains, locus YKR026C, strain gcn3, hits give low values 0.992 | S. cerevisiae deletion strains, locus YKR091W, strain srl3, hits give low values 0.999 | S. cerevisiae deletion strains, locus YLL001W, strain dnm1, hits give low values 0.992 | S. cerevisiae deletion strains, locus YLL026W, hits give low values 0.989 | S. cerevisiae deletion strains, locus YLL041C, strain sdh2, hits give low values 0.98 | S. cerevisiae deletion strains, locus YLR027C, strain aat2, hits give low values 0.972 | S. cerevisiae deletion strains, locus YLR039C, strain RIC1, hits give low values 0.858 | S. cerevisiae deletion strains, locus YLR058C, strain SHM2, hits give low values 0.962 | S. cerevisiae deletion strains, locus YLR102C, strain apc9, hits give low values 1.01 | S. cerevisiae deletion strains, locus YLR113W, strain HOG1, hits give low values 0.919 | S. cerevisiae deletion strains, locus YLR221C, strain rsa3, hits give low values 0.936 | S. cerevisiae deletion strains, locus YLR258W, strain gsy2, hits give low values 0.988 | S. cerevisiae deletion strains, locus YLR262C, strain YPT6, hits give low values 0.921 | S. cerevisiae deletion strains, locus YLR268W, strain sec22, hits give low values 0.932 | S. cerevisiae deletion strains, locus YLR320W, strain mms22, hits give low values 0.967 | S. cerevisiae deletion strains, locus YLR330W, strain CHS5, hits give low values 0.997 | S. cerevisiae deletion strains, locus YLR342W, strain FKS1 (second series), hits give low values 0.808 | S. cerevisiae deletion strains, locus YLR342W, strain FKS1, hits give low values 0.972 | S. cerevisiae deletion strains, locus YLR357W, strain rsc2, hits give low values 0.879 | S. cerevisiae deletion strains, locus YLR370C, strain arc18, hits give low values 0.971 | S. cerevisiae deletion strains, locus YLR371W, strain rom2, hits give low values 1.01 | S. cerevisiae deletion strains, locus YLR384C, strain iki3, hits give low values 0.982 | S. cerevisiae deletion strains, locus YLR418C, strain cdc73, hits give low values 0.907 | S. cerevisiae deletion strains, locus YML016C, strain PPZ1, hits give low values 0.973 | S. cerevisiae deletion strains, locus YML032C, strain rad52, hits give low values 1 | S. cerevisiae deletion strains, locus YML120C, strain ndi1, hits give low values 1.07 | S. cerevisiae deletion strains, locus YML124C, strain tub3, hits give low values 1.01 | S. cerevisiae deletion strains, locus YMR058W, strain fet3, hits give low values 0.947 | S. cerevisiae deletion strains, locus YMR078C, strain ctf18, hits give low values 1 | S. cerevisiae deletion strains, locus YMR125W, strain sto1, hits give low values 1.11 | S. cerevisiae deletion strains, locus YMR129W, hits give low values 0.993 | S. cerevisiae deletion strains, locus YMR205C, strain PFK2, hits give low values 1.03 | S. cerevisiae deletion strains, locus YMR223W, strain ubp8, hits give low values 0.95 | S. cerevisiae deletion strains, locus YMR231W, strain pep5, hits give low values 0.973 | S. cerevisiae deletion strains, locus YMR263W, strain SAP30, hits give low values 0.994 | S. cerevisiae deletion strains, locus YMR307W, strain GAS1, hits give low values 0.862 | S. cerevisiae deletion strains, locus YNL067W, strain RPL9B, hits give low values 0.992 | S. cerevisiae deletion strains, locus YNL071W, strain lat1, hits give low values 0.929 | S. cerevisiae deletion strains, locus YNL128W, strain TEP1, hits give low values 1.02 | S. cerevisiae deletion strains, locus YNL153C, strain GIM3, hits give low values 0.973 | S. cerevisiae deletion strains, locus YNL209W, strain ssb2, hits give low values 0.984 | S. cerevisiae deletion strains, locus YNL233W, strain BNI4, hits give low values 0.985 | S. cerevisiae deletion strains, locus YNL248C, strain rpa49, hits give low values 0.974 | S. cerevisiae deletion strains, locus YNL250W, strain rad50, hits give low values 1.01 | S. cerevisiae deletion strains, locus YNL271C, strain bni1, hits give low values 0.99 | S. cerevisiae deletion strains, locus YNL298W, strain CLA4, hits give low values 1.01 | S. cerevisiae deletion strains, locus YNL307C, strain MCK1, hits give low values 0.97 | S. cerevisiae deletion strains, locus YNL322C, strain KRE1 (second series), hits give low values 1.02 | S. cerevisiae deletion strains, locus YNL322C, strain KRE1, hits give low values 1 | S. cerevisiae deletion strains, locus YNR049C, strain mso1, hits give low values 0.983 | S. cerevisiae deletion strains, locus YNR052C, strain pop2, hits give low values 0.984 | S. cerevisiae deletion strains, locus YOL012C, strain htz1 0.93 | S. cerevisiae deletion strains, locus YOL147C, strain pex11, hits give low values 0.99 | S. cerevisiae deletion strains, locus YOR001W, strain rrp6, hits give low values 0.943 | S. cerevisiae deletion strains, locus YOR061W, strain CKA2, hits give low values 0.985 | S. cerevisiae deletion strains, locus YOR069W, strain VPS5, hits give low values 0.99 | S. cerevisiae deletion strains, locus YOR070C, strain gyp1, hits give low values 0.97 | S. cerevisiae deletion strains, locus YOR080W, strain dia2, hits give low values 0.992 | S. cerevisiae deletion strains, locus YOR083W, strain WHI5, hits give low values 0.997 | S. cerevisiae deletion strains, locus YOR136W, strain idh2, hits give low values 0.999 | S. cerevisiae deletion strains, locus YOR144C, strain elg1, hits give low values 1.01 | S. cerevisiae deletion strains, locus YOR184W, strain ser1, hits give low values 0.88 | S. cerevisiae deletion strains, locus YOR265W, strain rbl2, hits give low values 0.976 | S. cerevisiae deletion strains, locus YOR270C, strain vph1, hits give low values 0.834 | S. cerevisiae deletion strains, locus YOR290C, strain snf2, hits give low values 0.991 | S. cerevisiae deletion strains, locus YOR316C, strain cot1, hits give low values 1.02 | S. cerevisiae deletion strains, locus YPL055C, strain LGE1, hits give low values 0.987 | S. cerevisiae deletion strains, locus YPL078C, strain atp4, hits give low values 1 | S. cerevisiae deletion strains, locus YPL106C, strain sse1, hits give low values 0.986 | S. cerevisiae deletion strains, locus YPL240C, strain hsp82, hits give low values 0.986 | S. cerevisiae deletion strains, locus YPL241C, strain CIN2, hits give low values 0.998 | S. cerevisiae deletion strains, locus YPL256C, strain CLN2, hits give low values 0.904 | S. cerevisiae deletion strains, locus YPR119W, strain clb2, hits give low values 1.02 | S. cerevisiae deletion strains, locus YPR141C, strain kar3, hits give low values 1.01 | S. cerevisiae deletion strains, locus YPR163C, strain tif3, hits give low values 1 | S. cerevisiae deletion strains, locus YPR167C, strain met16, hits give low values 1.02 | S. cerevisiae deletion strains, strain wtn01, hits give low values 0.977 | S. cerevisiae strains, strain wild type, hits give low values 0.996
